Inconclusive results are not listed. A call without a number means that no potency is given here. The source made the active and inactive calls. Calls come from the whole dose curve; as a rule, active = well fitted inhibition curve with a large enough effect; inconclusive = small, poorly fitted or top-dose-only effect; inactive = no such curve, though single readings can be large or run the other way.
Assay: qHTS for Inhibitors of the Aldehyde Dehydrogenase Family (ALDH1A2, ALDH1A3, ALDH2, ALDH3A1) (AID 2061307); note: nearly all actives have a fitted effect of over 50% in size; for potency: test system not described further here
Settings: ALDH inhibition qHTS; series mostly up to 50.3 µM
Potency is the fitted concentration of half-maximal effect.

| SMILES | Potency |
| --- | --- |
| CC(C)c1ccc(-c2cc(-c3nn(-c4nc(C(=O)O)cs4)c(CC4CC4)c3Cc3ccc(S(N)(=O)=O)cc3)ccc2F)cc1 | 1.12 µM (active) |
| O=C([C@@H](NS(=O)(=O)c1ccc2[nH]c(=O)ccc2c1)c1ccccc1)N(Cc1ccco1)Cc1cccs1 | inactive |
| CCOc1ccccc1NC(=O)c1nn(-c2ccc(OC)cc2)c(=O)c2c1c1ccccc1n2C | inactive |
| CCOCCNC(=O)N1CCN(c2nc(C)cs2)CC1 | 14.1 µM (active) |

From PubChem BioAssay (NCATS)
